Cruzain noTriton: cruzain (T. cruzi) inhibition without detergent | Potency, µM, most hits filed as inhibitors | actives 2.3% (n = 200,000) | P25779 | AID 1476 | purified cruzain, Z-FR-AMC fluorescence, no detergent; further: nearly all actives have a fitted effect of over 40% in size
Target sequence (P25779 123-467 limits assumed): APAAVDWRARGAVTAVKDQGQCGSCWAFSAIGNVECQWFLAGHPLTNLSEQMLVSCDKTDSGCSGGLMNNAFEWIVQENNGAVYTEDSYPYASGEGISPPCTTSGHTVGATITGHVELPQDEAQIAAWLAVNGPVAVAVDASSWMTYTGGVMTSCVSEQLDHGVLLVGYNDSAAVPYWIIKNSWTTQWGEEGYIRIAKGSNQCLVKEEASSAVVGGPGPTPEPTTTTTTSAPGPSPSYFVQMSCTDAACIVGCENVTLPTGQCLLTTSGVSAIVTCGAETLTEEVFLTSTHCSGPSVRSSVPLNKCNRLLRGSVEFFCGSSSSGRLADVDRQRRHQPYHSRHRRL
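Purified cruzain at 1.5 nM, pre-incubated 15 min with compound at room temperature in 100 mM sodium acetate pH 5.5, 5 mM DTT, 0.00005% Triton X-100. Reaction started with 2 uM Z-FR-AMC; AMC fluorescence increase over 60 s gives rate.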
Cruzain Triton: inhibitors of Trypanosoma cruzi cruzain with detergent | P25779 | purified cruzain, Z-FR-AMC fluorescence, 0.01% Triton | Potency, µM, usual class: inhibitors | actives 0.43% (n = 200,000); further: nearly all actives have a fitted effect of over 40% in size
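Z-FR-AMC hydrolysis (2 uM substrate) by cruzain (1.5 nM) monitored kinetically at ex 360/em 450 nm after 15 min room-temperature compound exposure; 0.01% Triton X-100, pH 5.5, 5 mM DTT.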
A number is an active result; i = inactive; ? = inconclusive. Hits are enriched below; roughly 2.6% of the tested compounds scored in any of these assays. The call rests on the fitted dose curve; in most records, active means well fitted curve in the direction sought with a large enough effect; inconclusive means small, poorly fitted or top-dose-only effect, or another doubt; inactive means no such curve, though single readings can be large; an effect the other way counts as inactive or inconclusive.

SMILES	Cruzain noTriton	Cruzain Triton
Cc1ccc(C(=O)c2c(C)oc3c2C(=O)C(=O)c2ccccc2-3)cc1	?	i
COc1ccc(OC)c(NC(=O)CSc2ccc(-c3cccs3)nn2)c1	i	i
O=C=Nc1ccc(Cc2ccc(N=C=O)cc2)cc1	15.8µM	i
COc1ccc2nc(NC(=O)C3CCCN(S(=O)(=O)c4cccs4)C3)sc2c1 (stereo not given)	25µM	i
Cc1ccc(C)c(CN2C(=O)C3(OCCCO3)c3ccccc32)c1	i	i
O=C=Nc1ccc(Cc2ccc(N=C=O)cc2)cc1 (tested in a mixture with another compound)	i	i
CC1(C)N=C(N)NC(Nc2cccc(Br)c2)=N1	i	i
CCOC(=O)c1sc(NCc2ccco2)c(-c2nc3ccccc3s2)c1N	?	i
O=C(Nc1nc2ccccc2s1)c1cc2c(s1)-c1ccccc1OC2	12.6µM	i
O=C(CSc1nnc(-c2ccco2)o1)c1ccc(F)c(F)c1	i	i
Cc1c(C)n(Cc2ccccc2)c2ccc(C(=O)NCc3ccc(OC(C)C)cc3)cc12	25µM	i
O=C(N/N=C/c1ccncc1)c1cc2c(ccc3ccccc32)o1	i	i
O=C1CC(SCc2nc3ccccc3[nH]2)C(=O)N1c1ccc(Cl)cc1 (stereo not given)	i	i
COc1cccc(CNC(=O)C(CC(C)C)NS(=O)(=O)c2ccc3c(c2)oc(=O)n3C)c1 (stereo not given)	i	i
O=S(=O)(c1cccc(-c2nc3ccccc3s2)c1)N1CCCC1	i	i
Cc1cc(C)cc(NC(=O)COc2ccc3c(C)c(Cc4ccccc4)c(=O)oc3c2)c1	?	i
c1ccc(C[n+]2cccc(-c3cc4ccccc4[nH]3)c2)cc1	i	i
O=C(Nc1cc(-c2ccc(F)c(F)c2)no1)c1ccccc1F	25µM	i
Cc1cccc(CNC(=O)c2ccc3c(c2)c(C)c(C)n3Cc2ccccc2)c1	?	i
O=c1oc2c(CN3CCOCC3)c(O)ccc2c2c1CCCC2	?	28.2µM
Cc1cccc(NC(=O)CSc2nc3ccc(NC(=O)CSc4nnnn4-c4ccccc4)cc3s2)c1C	?	i
COc1cc(C(=O)Nc2nc(-c3ccc(Cl)cc3)c(C)s2)ccc1OCC(=O)Nc1ccc(F)cc1	16µM	i
Cc1ccc(CN(C(=O)c2ccc([N+](=O)[O-])cc2)c2ccccn2)cc1	i	i
Cc1cccc(C(=O)NC(NC(=S)Nc2ccc(S(N)(=O)=O)cc2)C(Cl)(Cl)Cl)c1 (stereo not given)	25µM	13µM
COc1ccc(NS(=O)(=O)c2cc(NC(=O)c3ccco3)ccc2N2CCCC2)cc1	?	i
SMILES	Cruzain noTriton	Cruzain Triton
CCCCN(C)C(=O)CSc1nc2ccccc2nc1Cc1ccc(C)cc1	i	i
O=C1CSC2(C(=O)N(Cc3ccccc3F)c3ccccc32)N1c1ccc(F)cc1 (stereo not given)	i	i
O=C(Nc1nnc(C2CC2)s1)c1cc(S(=O)(=O)N2CCN(c3ccccc3)CC2)ccc1Cl	?	i
C(=Nc1cnc2ccccc2c1)c1ccc2ccccc2n1	i	i
C/C(=N\NC(=O)c1ccc([N+](=O)[O-])c(C)c1)c1ccccc1Cl	i	i
COc1cccc(C2CC(c3cccs3)=NN2C(=O)CSc2nc3ccccc3s2)c1OC (stereo not given)	12.6µM	?
CCC1CCc2nc3sc(C(=O)Nc4ccc(F)cc4F)c(N)c3cc2C1 (stereo not given)	i	i
CC(C)(C)OC(=O)NCC12C=CC(O1)C1C(=O)N(Cc3ccccc3)C(=O)C12 (stereo not given)	i	i
CCOc1ccc(-c2nnc(SCC(=O)Nc3cccc(C#N)c3)o2)cc1	25.1µM	25.1µM
Nc1c(N=Nc2ccc(-c3ccc(N=Nc4cc(S(=O)(=O)O)c5ccccc5c4N)cc3)cc2)cc(S(=O)(=O)O)c2ccccc12	?	2.8µM
O=C(CS(=O)(=O)c1ccc(Cl)cc1)Nc1nc2ccc(Br)cc2s1	7.94µM	i
Cc1cc(=O)oc2cc(NC(=O)CCCC(=O)O)ccc12	i	i
COC(=O)c1ccc(COC(=O)c2ccc(CS(=O)(=O)c3ccc(C)cc3)cc2)cc1	25µM	i
CC(NC(=O)Cc1ccccc1)c1nc2ccccc2[nH]1 (stereo not given)	i	i
CCc1cccc(N2C(=O)CS(=O)(=O)C23C(=O)N(Cc2ccccc2)c2ccc(C)cc23)c1 (stereo not given)	1.58µM	i
O=C(COc1ccccc1[N+](=O)[O-])N/N=C/c1cccc(OC(=O)c2ccc3c(c2)OCO3)c1	?	i
COc1cc(OC)cc(C(=O)NCC2CCCO2)c1 (stereo not given)	i	i
COc1ccc(C2=NS(=O)(=O)N(C)C(C(=O)Nc3ccc(OC(F)(F)F)cc3)=C2)cc1	10µM	i
CCN=C(Nc1ccc2c(c1)OCO2)SC1CC(=O)N(c2ccccc2F)C1=O (stereo not given)	i	i
COc1ccccc1CN(Cc1cc2cc3c(cc2[nH]c1=O)OCCO3)Cc1nnnn1Cc1ccco1	?	i
COc1cccc(-n2c(SCc3ccc(F)cc3)nc3c([nH]c4ccccc43)c2=O)c1	10µM	i
CCOc1ccc(NC(=O)C2CC(=O)NC(=Nc3ccc(Cl)c(Cl)c3)S2)cc1 (stereo not given)	10µM	?
CN(C)CC(=O)N1c2ccccc2CCc2ccc(NC(=O)c3ccc(N)cc3)cc21	i	i
S=c1nn[nH]n1C12CC3CC(CC(C3)C1)C2	i	i
Cc1ccccc1NC(=O)c1cc(C(=O)c2cc(Cl)ccc2O)cn(-c2ccccc2C)c1=O	7.9µM	i
SMILES	Cruzain noTriton	Cruzain Triton
COc1ccc(CNC(=O)c2cccc(N3CCCS3(=O)=O)c2)cc1OC	i	i
O=C(CSc1nnc(-c2cccs2)o1)N1CCOCC1	i	i
CC(=O)Nc1nc(C)c(-c2csc(Nc3cccc([N+](=O)[O-])c3)n2)s1	i	i
N#C/C(=C/c1ccc(O)cc1)c1nc(-c2ccc(-c3ccccc3)cc2)cs1	i	i
Cc1ccc(CO/N=C/C2=C(Cl)c3ccccc3CC2)cc1	i	i
c1ccc(Cn2nnc3cnccc32)cc1	i	i
Cc1nc(-c2ccc(-c3ccc(C(=O)N4CCc5cc6c(cc54)C4(CCN(C)CC4)CO6)cc3)c(C)c2)no1	i	i
Cc1ccc(O)c(C(=O)c2cnc3c(c2)CN(C)C(=O)N3)c1	i	i
Cc1ccc(Cl)cc1NC(=O)Cn1nnc2sc3c(c2c1=O)CCC(C(C)(C)C)C3 (stereo not given)	25µM	i
Cc1[nH]nc2c1C1(C(=O)Nc3ccc([N+](=O)[O-])cc31)C(C#N)=C(N)O2 (stereo not given)	i	i
CC(O)CN(CCC(N)=O)CCC(N)=O (stereo not given)	i	i
O=c1c2ccccc2c2c(O)nc(-c3ccccc3)n2n1Cc1ccccc1	3.98µM	i
O=C1N/C(=C/c2ccc(N3CCCC3)cc2)C(=O)N1c1ccccc1	3.16µM	i
CCn1ccc(=N)cc1	i	i
O=C(Nc1ccc(Cl)c(Cl)c1)Nc1ccc(N2CCCC2)c(S(=O)(=O)Nc2ccccc2Cl)c1	?	i
O=S(=O)(Nc1nnc(-c2ccccc2)s1)c1ccc(Cl)cc1	i	i
Cc1ccsc1/C=C(\C(=O)c1ccc(OC(C)C)cc1)c1nc2ccccc2o1	32µM	i
Cn1c(=O)c2cc(S(=O)(=O)NC(Cc3ccccc3)C(=O)NCc3ccco3)ccc2n(C)c1=O (stereo not given)	15.8µM	20µM
O=C(Cn1c(=O)n(Cc2nc(-c3ccccc3)no2)c(=O)c2cc3c(cc21)OCO3)Nc1ccccc1	?	i
Cn1nccc1C(=O)Nc1ccn(C23CC4CC(CC(C4)C2)C3)n1	i	i

Screening data as filed in PubChem.
